# The sample as a whole holds a higher share of the strongest signals than the screen did.
# Legend:
# Experiment in all cases: glycan array binding signal (z-score within array); higher = stronger binding
# Details in all cases: glycan notation: IUPAC condensed, linker removed
# [1] = target: Fuc(a1-2)Gal(b1-3)GalNAc(a1-3)[Fuc(a1-2)]Gal(b1-4)Glc
# Outline: (§1)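 From the Consortium for Functional Glycomics database, 3228 arrays were curated, keeping only those whose protein sequence was available. Binding is given as a within-array Z-score averaged across arrays sharing a protein sequence and across linkers. Negative Z-scores can be read as non-binding.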
# [2] = target: Fuc(a1-2)Gal(b1-3)GalNAc(b1-3)Gal
# Outline: as §1
# [3] = target: Fuc(a1-2)Gal(b1-3)GlcNAc(b1-2)Man(a1-3)[Fuc(a1-2)Gal(b1-3)GlcNAc(b1-2)Man(a1-6)]Man(b1-4)GlcNAc(b1-4)[Fuc(a1-6)]GlcNAc
# Outline: as §1
# [4] = target: Fuc(a1-2)Gal(b1-3)GlcNAc6S
# Outline: as §1
# Fuc(a1-2)Gal(b1-4)Glc = target: Fuc(a1-2)Gal(b1-4)Glc
# Outline: as §1
# [5] = target: Fuc(a1-2)[Gal(a1-3)]Gal(b1-4)GlcNAc(b1-2)Man
# Outline: as §1
# [6] = target: Fuc(a1-2)[GalNAc(a1-3)]Gal(b1-3)GlcNAc(b1-6)GalNAc
# Outline: as §1
# [7] = target: Fuc(a1-2)[GalNAc(a1-3)]Gal(b1-4)GlcNAc(b1-6)GalNAc
# Outline: as §1
# [8] = target: Fuc(a1-2)[GalNAc(a1-3)]Gal(b1-4)[Fuc(a1-3)]GlcNAc
# Outline: as §1
# [9] = target: Fuc(a1-2)[GalNAc(a1-4)]Gal(b1-4)GlcNAc
# Outline: as §1
# [10] = target: Fuc(a1-3)[GalNAc(b1-4)]GlcNAc6S
# Outline: as §1
# Gal(a1-3)Gal = target: Gal(a1-3)Gal
# Outline: as §1
# Gal(a1-4)Gal(b1-4)GlcNAc = target: Gal(a1-4)Gal(b1-4)GlcNAc
# Outline: as §1
# Gal(b1-2)Gal = target: Gal(b1-2)Gal
# Outline: as §1
# [11] = target: Gal(b1-3)GlcNAc(b1-2)Man(a1-3)[Gal(b1-3)GlcNAc(b1-2)Man(a1-6)]Man(b1-4)GlcNAc(b1-4)[Fuc(a1-6)]GlcNAc
# Outline: as §1
# [12] = target: Gal(b1-3)GlcNAc(b1-2)[Gal(b1-3)GlcNAc(b1-6)]Man(a1-6)[Gal(b1-3)GlcNAc(b1-2)Man(a1-3)]Man(b1-4)GlcNAc(b1-4)GlcNAc
# Outline: as §1
# [13] = target: Gal(b1-3)GlcNAc(b1-3)Gal(b1-4)[Fuc(a1-3)]GlcNAc(b1-6)[Gal(b1-3)GlcNAc(b1-3)]Gal(b1-4)Glc
# Outline: as §1
# [14] = target: Gal(b1-3)[Fuc(a1-4)]GlcNAc(b1-6)GalNAc
# Outline: as §1
# [15] = target: Gal(b1-3)[Neu5Ac(a2-6)]GalNAc
# Outline: as §1
# [16] = target: Gal(b1-4)GlcNAc(b1-2)[Gal(b1-4)GlcNAc(b1-6)]Man(a1-6)[Gal(b1-4)GlcNAc(b1-2)Man(a1-3)]Man(b1-4)GlcNAc(b1-4)GlcNAc
# Outline: as §1
# [17] = target: Gal(b1-4)GlcNAc(b1-2)[Gal(b1-4)GlcNAc(b1-6)]Man(a1-6)[Gal(b1-4)GlcNAc(b1-2)Man(a1-3)]Man(b1-4)GlcNAc(b1-4)[Fuc(a1-6)]GlcNAc
# Outline: as §1
# [18] = target: Gal(b1-4)GlcNAc(b1-3)Gal(b1-4)GlcNAc(b1-3)Gal(b1-4)GlcNAc(b1-3)Gal(b1-4)GlcNAc(b1-3)Gal(b1-4)GlcNAc(b1-2)[Gal(b1-4)GlcNAc(b1-3)Gal(b1-4)GlcNAc(b1-3)Gal(b1-4)GlcNAc(b1-3)Gal(b1-4)GlcNAc(b1-3)Gal(b1-4)GlcNAc(b1-6)]Man(a1-6)[Gal(b1-4)GlcNAc(b1-3)Gal(b1-4)GlcNAc(b1-3)Gal(b1-4)GlcNAc(b1-3)Gal(b1-4)GlcNAc(b1-3)Gal(b1-4)GlcNAc(b1-2)Man(a1-3)]Man(b1-4)GlcNAc(b1-4)[Fuc(a1-6)]GlcNAc
# Outline: as §1
# Gal4S(b1-4)GlcNAc = target: Gal4S(b1-4)GlcNAc
# Outline: as §1
# GalNAc(b1-3)Gal = target: GalNAc(b1-3)Gal
# Outline: as §1
# GalNAc(b1-4)GlcNAc = target: GalNAc(b1-4)GlcNAc
# Outline: as §1
# GalNAc3S(b1-4)GlcNAc3S = target: GalNAc3S(b1-4)GlcNAc3S
# Outline: as §1
# GalNAc6S(b1-4)GlcNAc = target: GalNAc6S(b1-4)GlcNAc
# Outline: as §1
# [19] = target: GlcNAc(b1-3)Gal(b1-4)GlcNAc(b1-2)[GlcNAc(b1-3)Gal(b1-4)GlcNAc(b1-6)]Man(a1-6)[GlcNAc(b1-3)Gal(b1-4)GlcNAc(b1-2)Man(a1-3)]Man(b1-4)GlcNAc(b1-4)GlcNAc
# Outline: as §1
# [20] = target: GlcNAc(b1-3)Gal(b1-4)GlcNAc(b1-3)Gal(b1-4)GlcNAc(b1-2)Man(a1-3)[GlcNAc(b1-3)Gal(b1-4)GlcNAc(b1-3)Gal(b1-4)GlcNAc(b1-2)Man(a1-6)]Man(b1-4)GlcNAc(b1-4)[Fuc(a1-6)]GlcNAc
# Outline: as §1
# [21] = target: GlcNAc(b1-4)[GlcNAc(b1-6)]GalNAc
# Outline: as §1
# Man(a1-3)[Man(a1-6)]Man = target: Man(a1-3)[Man(a1-6)]Man
# Outline: as §1
# [22] = target: Neu5Ac(a2-3)Gal(b1-3)GlcNAc(b1-2)Man
# Outline: as §1
# [23] = target: Neu5Ac(a2-3)Gal(b1-3)GlcNAc(b1-6)GalNAc
# Outline: as §1
# [24] = target: Neu5Ac(a2-3)Gal(b1-4)GlcNAc(b1-3)Gal(b1-4)GlcNAc(b1-3)Gal(b1-4)GlcNAc(b1-2)Man(a1-3)[Neu5Ac(a2-3)Gal(b1-4)GlcNAc(b1-3)Gal(b1-4)GlcNAc(b1-3)Gal(b1-4)GlcNAc(b1-2)Man(a1-6)]GalNAc
# Outline: as §1
# [25] = target: Neu5Ac(a2-3)Gal(b1-4)GlcNAc(b1-3)Gal(b1-4)GlcNAc(b1-3)GalNAc
# Outline: as §1
# [26] = target: Neu5Ac(a2-3)Gal(b1-4)GlcNAc(b1-3)GalNAc
# Outline: as §1
# [27] = target: Neu5Ac(a2-3)Gal(b1-4)GlcNAc(b1-6)GalNAc
# Outline: as §1
# [28] = target: Neu5Ac(a2-6)Gal(b1-4)GlcNAc(b1-2)[Neu5Ac(a2-6)Gal(b1-4)GlcNAc(b1-4)]Man(a1-3)[GlcNAc(b1-4)][Neu5Ac(a2-6)Gal(b1-4)GlcNAc(b1-2)[Neu5Ac(a2-6)Gal(b1-4)GlcNAc(b1-6)]Man(a1-6)]Man(b1-4)GlcNAc(b1-4)GlcNAc
# Outline: as §1
# [29] = target: Neu5Ac(a2-6)Gal(b1-4)GlcNAc(b1-3)GalNAc
# Outline: as §1
# [30] = target: Neu5Ac(a2-6)Gal(b1-4)GlcNAc(b1-6)[Gal(b1-3)GlcNAc(b1-3)]Gal(b1-4)Glc
# Outline: as §1
# Neu5Ac(a2-6)GalNAc = target: Neu5Ac(a2-6)GalNAc
# Outline: as §1
# [31] = target: Neu5Ac(a2-6)GalNAc(b1-4)GlcNAc6S
# Outline: as §1
# [32] = target: Neu5Ac(a2-8)Neu5Ac(a2-3)[Gal(b1-3)GalNAc(b1-4)]Gal(b1-4)Glc
# Outline: as §1
# [33] = target: Neu5Gc(a2-3)Gal(b1-4)GlcNAc
# Outline: as §1
# [34] = target: Neu5Gc(b2-6)Gal(b1-4)GlcNAc
# Outline: as §1
binder,measurement,setting,value
Cohesin-mDC-ASGPR (Macaca mulatta) (protein) LDITSHHHHHHDDLDAVRIKVDTVNAKPGDTVRIPVRFSGIPSKGIANCDFVYSYDPNVLEIIEIEPGDIIVDPNPDKSFDTAVYPDRKIIVFLFAEDSGTGAYAITKDGVFATIVAKVKEGAPNGLSVIKFVEVGGFANNDLVEQKTQFFDGGVNVGDTTEPATPTTPVTTPTTTDDLDAASSQNSKFQRDLVTLRTDFSNFTSNTVAEIQALTSQGSSVEEMIASLKAEVEVIKQEQQAVHSEMLLRVQRLMQDLNKLTCQVATLKNNASTERTCCPVNWVEHQDSCYWFSRSGMPWAEAEKHCQLENAHLVVINSREEQNFVQEHLSFAYTWMGLSDREGAWKWVDGTDYETGFQNWKPGQPDDWQGHGLGGGEDCAHFHPDGRWNDDVCQRPYYWVCEAGLTQASQESH,glycan array binding signal (z-score),[1],-0.406
same,glycan array binding signal (z-score),[2],0.568
same,glycan array binding signal (z-score),[3],-0.227
same,glycan array binding signal (z-score),[4],0.873
same,glycan array binding signal (z-score),Fuc(a1-2)Gal(b1-4)Glc,-0.387
same,glycan array binding signal (z-score),[5],-0.34
same,glycan array binding signal (z-score),[6],3.22
same,glycan array binding signal (z-score),[7],3.46
same,glycan array binding signal (z-score),[8],0.425
same,glycan array binding signal (z-score),[9],3.47
same,glycan array binding signal (z-score),[10],3.4
same,glycan array binding signal (z-score),Gal(a1-3)Gal,-0.427
same,glycan array binding signal (z-score),Gal(a1-4)Gal(b1-4)GlcNAc,-0.412
same,glycan array binding signal (z-score),Gal(b1-2)Gal,-0.312
same,glycan array binding signal (z-score),[11],-0.402
same,glycan array binding signal (z-score),[12],-0.399
same,glycan array binding signal (z-score),[13],-0.418
same,glycan array binding signal (z-score),[14],3.02
same,glycan array binding signal (z-score),[15],-0.372
same,glycan array binding signal (z-score),[16],-0.394
same,glycan array binding signal (z-score),[17],-0.418
same,glycan array binding signal (z-score),[18],-0.379
same,glycan array binding signal (z-score),Gal4S(b1-4)GlcNAc,-0.407
same,glycan array binding signal (z-score),GalNAc(b1-3)Gal,3.51
same,glycan array binding signal (z-score),GalNAc(b1-4)GlcNAc,3.5
same,glycan array binding signal (z-score),GalNAc3S(b1-4)GlcNAc3S,-0.428
same,glycan array binding signal (z-score),GalNAc6S(b1-4)GlcNAc,3.82
same,glycan array binding signal (z-score),[19],-0.07
same,glycan array binding signal (z-score),[20],-0.329
same,glycan array binding signal (z-score),[21],-0.393
same,glycan array binding signal (z-score),Man(a1-3)[Man(a1-6)]Man,-0.397
same,glycan array binding signal (z-score),[22],-0.342
same,glycan array binding signal (z-score),[23],3.56
same,glycan array binding signal (z-score),[24],-0.248
same,glycan array binding signal (z-score),[25],-0.413
same,glycan array binding signal (z-score),[26],-0.418
same,glycan array binding signal (z-score),[27],3.67
same,glycan array binding signal (z-score),[28],-0.401
same,glycan array binding signal (z-score),[29],2.03
same,glycan array binding signal (z-score),[30],-0.418
same,glycan array binding signal (z-score),Neu5Ac(a2-6)GalNAc,3.61
same,glycan array binding signal (z-score),[31],2.56
same,glycan array binding signal (z-score),[32],3.49
same,glycan array binding signal (z-score),[33],-0.399
same,glycan array binding signal (z-score),[34],-0.424

# Source: the supplement of paper PMC8728848
